Our source for the Potency values is PubChem BioAssay (NCATS).

The source made the active and inactive calls.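 How the source made its calls: active means compounds whose dose series gives a full or clear partial fitted curve of increased nuclear translocation; inconclusive means weak partial curve or effect only at the top dose; inactive means no dose-dependent translocation response.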 Where only a bound is given, the exact number is not on record here.
Potency means the concentration at half of the fitted maximal effect.

In the assay the target is Glucocorticoid receptor (Homo sapiens) (UniProt P04150). Briefly: GR-GFP Redistribution (AID 450). Conditions: U2OS GR-GFP nuclear translocation, laser cytometry, 2 h. The text has this: NIH Molecular Libraries Screening Centers Network [MLSCN]
Glucocorticoid receptor (Homo sapiens), sequence (P04150 whole entry, looked up): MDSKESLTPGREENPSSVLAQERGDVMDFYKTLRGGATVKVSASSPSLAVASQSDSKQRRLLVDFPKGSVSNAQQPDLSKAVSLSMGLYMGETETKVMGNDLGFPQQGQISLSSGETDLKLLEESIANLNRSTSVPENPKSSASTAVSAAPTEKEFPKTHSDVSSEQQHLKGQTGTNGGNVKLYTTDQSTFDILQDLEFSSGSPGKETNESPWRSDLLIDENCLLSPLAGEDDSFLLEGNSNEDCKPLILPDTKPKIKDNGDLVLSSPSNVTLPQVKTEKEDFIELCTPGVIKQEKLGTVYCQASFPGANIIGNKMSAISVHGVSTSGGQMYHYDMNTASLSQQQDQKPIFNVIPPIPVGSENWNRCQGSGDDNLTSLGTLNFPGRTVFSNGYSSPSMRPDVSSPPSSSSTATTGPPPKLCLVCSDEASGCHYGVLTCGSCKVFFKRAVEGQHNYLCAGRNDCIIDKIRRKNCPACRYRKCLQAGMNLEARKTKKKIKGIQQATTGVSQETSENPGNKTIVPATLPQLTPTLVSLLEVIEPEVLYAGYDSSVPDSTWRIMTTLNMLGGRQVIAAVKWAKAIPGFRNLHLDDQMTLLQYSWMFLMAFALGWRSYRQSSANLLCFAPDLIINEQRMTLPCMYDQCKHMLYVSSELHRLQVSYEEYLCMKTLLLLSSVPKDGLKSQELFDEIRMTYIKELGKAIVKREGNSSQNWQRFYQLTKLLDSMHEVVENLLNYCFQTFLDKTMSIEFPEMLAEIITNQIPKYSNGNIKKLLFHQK
NIH Chemical Genomics Center [NCGC]
The glucocorticoid receptor (GR) Redistribution assay (BioImage) enables the visualization of GR cytoplasmic to nuclear translocation by the use of a GR-GFP fusion. GR is normally cytosolic, however ligands such as dexamethasone, cause nuclear translocation where the protein binds to response elements and interacts with various co-factors to modulate transcription. Because both functional agonists and antagonists can induce nuclear translocation, this assay can detect ligands regardless of their effects on gene expression. GR-GFP expressing U20S cells were used here. Dexamethasone was the positive control for translocation and data normalization. Detection of nuclear translocation was performed in 1536-well plates using the Acumen laser scanning plate cytometer (TTP LabTech). Validation of this assay and a detailed protocol have been described.
NCGC Assay Protocol Summary:
GR-GFP U2OS cells were maintained in DMEM with Glutamax and high glucose, 1% v/v penicillin-streptomycin, and 0.5 mg/mL Geneticin. For cell culture, 10% […] fetal bovine serum (FBS) was used (Invitrogen #26140-079). For cell plating 10% dextran, charcoal-stripped FBS (Hyclone SH30068.03) was used. U2OS cells were trypsin treated, suspended in medium, and passed through a 40 um basket filter. The cells were seeded at 600 cells/5 uL/well into clear-bottom black sided 1536-well plates and incubated for approximately 20 hrs, 37degC, 5%, CO2 in a tissue culture incubator. Twenty-three nL of compound was delivered by pin tool and the plates were incubated as above for 2 hrs. The compounds were tested as a 7-point titration ranging from 46 uM to 0.6 nM. The cells were fixed using the Kalypsys Washer/Dispenser station. The fixing protocol involved aspiration of the cell media, addition of 6 uL/well of PBS, aspiration of PBS, addition of 5uL/well of 100% methanol, aspiration of methanol, and addition of 3 uL/well PBS with 1.5 uM propidium iodide (PI). The plates were read by the Acumen Explorer using a 1 x 8 um scan of the whole well area. PI fluorescence triggered the collection of PI and GFP signals. A nuclei population was defined by a 10 to 100 um width and depth filter that eliminated small and large fluorescent particles. Two subpopulations of nuclei were then defined by peak intensity of GFP fluorescence to obtain translocated and untranslocated objects. The number of translocated objects was used for data normalization.
Keywords: NIH Roadmap, MLSCN, MLI, MLSMR, sOGT, qHTS, NCGC
In the case of `Nc1nc2c(ncn2[C@@H]2C=C[C@@H](CO)C2)c(=O)[nH]1`, the Potency is > 46 µM (inactive).

On to `C/C(CC/C(C)=N/O)=N/O`, for which the Potency is > 46 µM (inactive).

Regarding `CNS(=O)(=O)c1ccccc1C(=N)c1ccccc1`, the Potency was > 46 µM (inactive).

For the compound `O=C1c2ccccc2C(O)(O)[C@@]1(O)[C@]1(O)C(=O)c2ccccc2C1(O)O`, the Potency was > 46 µM (inactive).

As to `O=[N+]([O-])c1ccc(Cl)c(CNc2ncnc3c2ncn3[C@@H]2CCCCO2)c1`, the Potency was > 46 µM (inactive).

`O=C(O)Cc1c[nH]c2ccc(F)cc12`: the Potency was > 46 µM (inactive).

On to `O=C1c2ccccc2[C@@H]([C@@H]2c3ccccc3C(=O)c3cc(Br)ccc32)c2ccc(Br)cc21`, for which the Potency was > 46 µM (inactive).

With `C[C@H](Br)C(=O)c1ccc2cc(Br)c3ccccc3c2c1`, the Potency is > 46 µM (inactive).

In the case of `Cn1c(=S)c2[nH]c(SCCN3CCCC3)nc2n(C)c1=O`, the Potency was > 46 µM (inactive).

As to `CC(CO)(CO)N=Cc1cc(I)cc(I)c1O`, the Potency is > 46 µM (inactive).

As to `CC(=O)Nc1c(C)cc(OCC(=O)O)cc1C`, the Potency was > 46 µM (inactive).

With `Nc1ccccc1S[C@@H](C[N+](=O)[O-])c1ccc2c(c1)OCO2`, the Potency was > 46 µM (inactive).

`O=C1C(=O)c2ccccc2C(O)=C1C(CCc1ccccc1)C1=C(O)c2ccccc2C(=O)C1=O`: the Potency is > 46 µM (inactive).

On to `CC1CCC(O)([C@](C)(C(=O)O)c2ccccc2)CC1` (stereo not given in full), for which the Potency was > 46 µM (inactive).

In the case of `COc1cc(O)c2c(O)c3c(c4c2c1[C@@]1(C4)C(C)=CCCC1(C)C)[C@H](O)[C@@]1(O)CC(=O)C(C(N)=O)=C(O)[C@]1(O)C3=O`, the Potency was > 46 µM (inactive).

With `CC1=NCC[N@@+]1(CCc1ccccc1)Cc1ccccc1`, the Potency was > 46 µM (inactive).

In the case of `CCCC[S@@](=N)(=O)CC[C@@H](N)C(=O)O`, the Potency was > 46 µM (inactive).

Regarding `O=C1Nc2ccccc2C1=Nc1ccc(S(=O)(=O)Nc2nccs2)cc1`, the Potency was > 46 µM (inactive).

Regarding `Nc1nc(SCC(=O)c2ccc(Br)cc2)c2[nH]cnc2n1`, the Potency is > 46 µM (inactive).

In the case of `O=C(N/N=C\c1ccc2c(c1)CCC2)c1ccccc1O`, the Potency is > 46 µM (inactive).

Regarding `O[C@@H](c1cc([C@@]23C[C@H]4CC[C@@H]2C[C@H](C4)C3)nc2c(Cl)cc(Cl)cc12)[C@@H]1CCCCN1`, the Potency was > 46 µM (inactive).

Regarding `CN(CC(=O)O)Cc1c(O)c(Cl)cc(Cl)c1Cl`, the Potency was > 46 µM (inactive).

With `O=C(O)C[C@@H](C(=O)O)c1ccccc1[N+](=O)[O-]`, the Potency is > 46 µM (inactive).

With `C[N+](C)(N)Cc1csc(-c2ccc(Cl)cc2)n1`, the Potency is > 46 µM (inactive).

Turning to `NCCNCC1CCNCC1`, the Potency was > 46 µM (inactive).

Consider `Clc1ccc2c(N3CCC(CCC4CCN(c5ncnc6cc(Cl)ccc56)CC4)CC3)ncnc2c1`, for which the Potency is > 46 µM (inactive).

As for `O=c1cc(CF)[nH]c(=S)[nH]1`, the Potency is > 46 µM (inactive).

Regarding `O[C@@H](COc1ccc(Cl)cc1Cl)CN1CCCC1`, the Potency was > 46 µM (inactive).

`O=C(O)C1(Nc2ccc(Cl)cc2)CCCC1`: the Potency was > 46 µM (inactive).

As to `CN1CCN(CN2C(=O)C3C4C=CC(C3C2=O)C2C3C(=O)N(CN5CCN(C)CC5)C(=O)C3C42)CC1` (stereo not given), the Potency was > 46 µM (inactive).

Turning to `C[N+]1(CCC[N+]2(C)C[C@H]3[C@H](C2)[C@H]2C=C[C@@H]3CC2)CCOCC1` (stereo not given in full), the Potency was > 46 µM (inactive).

For the compound `C[N+]1(CCN=C=NC2CCCCC2)CCOCC1`, the Potency is > 46 µM (inactive).

For `CC(C)[C@H](Sc1nc(N)nc2nc[nH]c12)C(=O)O`, the Potency was > 46 µM (inactive).

Turning to `N[C@@H](CSCc1ccccc1)C(=O)O`, the Potency is > 46 µM (inactive).

Consider `Cc1ccc(CCCC(=O)O)cc1C`, for which the Potency is > 46 µM (inactive).

Consider `CN(C)CCCN=C(N)N`, for which the Potency was > 46 µM (inactive).

As to `O[C@H]([C@H](O)[C@@H](O)c1nc2ccccc2[nH]1)[C@@H](O)c1nc2ccccc2[nH]1`, the Potency was > 46 µM (inactive).

In the case of `Cc1cccc(C)c1NC(=O)Nc1ccc(S(N)(=O)=O)cc1`, the Potency is > 46 µM (inactive).

As for `Cc1nc2sc3c(c2c(=O)[nH]1)CCCC3`, the Potency was > 46 µM (inactive).

Regarding `C#CCOC(=O)[C@H](N)CC(N)=O`, the Potency is > 46 µM (inactive).
